uPA surface inh – blocks generation of uPA at the cell surface; cell surface uPA generation assay, qHTS; Potency, µM (doses to about 38.3 µM), most hits filed as inhibitors; hit rate 0.31% among 330,000; AID 540303; active = well fitted inhibition curve with a large enough effect; inconclusive = small, poorly fitted or top-dose-only effect; inactive = no such curve, though single readings can be large or run the other way; tested in mouse RAW 264.7 cells; also: nearly all actives have a fitted effect of over 55% in size
DRD3 agonist – agonists of human D3 dopamine receptor | P35462 | D3R DiscoveRx beta-arrestin cells, luminescence, 90 min | max activation, % | hit rate 0.58% among 410,000; in the data active = max activation above about 30%
Target sequence (P35462 whole entry, looked up): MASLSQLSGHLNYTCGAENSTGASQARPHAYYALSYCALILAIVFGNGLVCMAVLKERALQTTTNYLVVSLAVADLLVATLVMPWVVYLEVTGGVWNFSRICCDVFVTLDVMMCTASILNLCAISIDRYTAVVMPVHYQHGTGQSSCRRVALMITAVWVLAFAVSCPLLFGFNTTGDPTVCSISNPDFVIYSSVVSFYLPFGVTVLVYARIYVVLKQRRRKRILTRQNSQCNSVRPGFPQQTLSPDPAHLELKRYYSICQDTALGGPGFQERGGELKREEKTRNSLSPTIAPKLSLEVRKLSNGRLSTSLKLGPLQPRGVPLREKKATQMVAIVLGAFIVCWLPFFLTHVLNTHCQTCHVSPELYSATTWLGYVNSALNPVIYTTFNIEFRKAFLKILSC
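Agonist mode: compounds and dopamine controls were applied to plated cells for 90 min at 37 degrees C after an overnight attachment at 1500 cells/well. Luminescent read-out followed 30 - 60 minutes at room temperature with DiscoveRx detection reagent.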
RGS4 inhibitor – inhibitors of human regulator of G protein signaling 4. P49798. Transcreener GDP fluorescence polarization, RGS4-accelerated GTP hydrolysis. Potency, µM (doses to about 114 µM), most hits filed as inhibitors. hit rate 0.039% among 390,000; active = well fitted inhibition curve with a large enough effect; inconclusive = small, poorly fitted or top-dose-only effect; inactive = no such curve, though single readings can be large or run the other way; also: nearly all actives have a fitted effect of over 75% in size
Target sequence (P49798 whole entry, looked up): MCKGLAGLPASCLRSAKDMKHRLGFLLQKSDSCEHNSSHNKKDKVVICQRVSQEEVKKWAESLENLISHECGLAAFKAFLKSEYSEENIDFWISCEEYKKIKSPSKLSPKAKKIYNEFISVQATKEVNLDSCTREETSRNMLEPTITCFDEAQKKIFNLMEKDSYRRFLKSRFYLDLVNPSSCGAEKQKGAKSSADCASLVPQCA
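MLSMR compounds (23 nl, pin-transferred) preincubated 10 min at room temperature with a 500nM (2x) first reagent, then RGS4 at 900nM (2x) plus Transcreener GDP mix added; fluorescence polarization (620/688 nm) read before and after 90 min at 30 °C.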
D3 antag – blocks the human D3 dopamine receptor; D3R cells, DiscoveRx beta-arrestin luminescence, antagonist mode; stronger effect = lower value; max response, negative = inhibition, %; P35462; hit rate 2.5% among 360,000; in the data active = max response below about -50%; inconclusive = no clear call, values can overlap the other calls
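Cells plated overnight at 1500 cells/well, then exposed to library compounds with dopamine controls for 90 minutes at 37 degrees C. DiscoveRx reagent added for 30–60 minutes at room temperature; luminescence read, quantitative HTS format.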
Each line names hits and unclear results; the compound was inactive in the other large screens; ! = not active in a repeat. Rows were chosen to be rich in hits. Some 3.1% of all compounds tested hit in one or more screens of this group.

CCn1c(=O)n(CC)c2cc(S(N)(=O)=O)c(C)cc21	none
O=C(CCN1C(=O)COc2ccccc21)NCCN1CCc2ccccc2C1	D3 antag -62
O=C(c1ccccc1)c1ccc(OCCCN2CCCCC2)cc1	D3 antag -83.0
COCCCNC(=O)Cn1c(=O)n(-c2ccc(Cl)cc2)c(=O)c2c3c(sc21)CCCCC3	none (no result: uPA surface inh, D3 antag)
Cc1ccc(-c2nn(-c3ccccc3)cc2/C=N/NC(=O)c2ccc(Br)o2)cc1	DRD3 agonist 39
COc1ccc(CCNC(=O)CCn2c(=O)c3ccccc3n(Cc3c(C)cc(C)cc3C)c2=O)cc1OC	none (no result: uPA surface inh, D3 antag)
Cc1ccc2cc(CN(CC3CCCO3)C(=O)NC3CCCCC3)c(=O)[nH]c2c1C (configuration not stated)	none
O=C(Nc1ccccc1F)N(CCCN1CCOCC1)Cc1cc2cc3c(cc2[nH]c1=O)OCCO3	D3 antag -55
CC(=O)c1ccc(OC2(C)CCN(Cc3ccc(OC(F)(F)F)cc3)C2)cc1 (configuration not stated)	none (no result: uPA surface inh, RGS4 inhibitor)
COc1ccccc1/C=C/C=N/n1c(COc2ccccc2)n[nH]c1=S	D3 antag -86
Cn1nnc(NC(=S)NC(=O)c2ccco2)n1	D3 antag -72.5
CCCC(c1nnnn1CCc1ccccc1)N1CCN(C(=O)c2ccco2)CC1 (configuration not stated)	D3 antag -51
Cc1c(Cl)cccc1NC(=O)CC(c1cccs1)N1Cc2ccccc2C1=O (configuration not stated)	none (no result: uPA surface inh, D3 antag)
CC1CC(C)(C)Nc2ccc(N=O)cc21 (configuration not stated)	D3 antag -84
COc1ccc(C(=O)Oc2ccc3ccc(=O)oc3c2)cc1	none
Cc1c(C(=O)Nc2cccc(C(F)(F)F)c2)oc2ccc(S(=O)(=O)N3CCC4(CC3)OCCO4)cc12	none (no result: uPA surface inh, D3 antag)
CCNC(=O)c1nn(-c2ccccc2C)nc1CO	none (no result: uPA surface inh, D3 antag)
O=C(CSc1nc2c([nH]c3ccccc32)c(=O)n1-c1ccccc1)N1CCCC1	none (no result: uPA surface inh, D3 antag)
Clc1ccc(OCCCCN2CCc3ccccc3C2)cc1	D3 antag -114
COc1ccc(C(=O)NCc2ccccn2)cc1	D3 antag -65.0
CSc1ccc(CN2CCC(C)(Oc3ccc(F)cc3)C2)cc1 (configuration not stated)	D3 antag -112 (no result: uPA surface inh, RGS4 inhibitor)
Clc1ccc(-c2nc(Cc3ccccc3)no2)cc1	none
CNC(=O)NC(=S)NC(=O)c1ccc(OC)cc1	D3 antag -72
Oc1ccc(CN2CCN(c3ccccc3)CC2)c2cccnc12	D3 antag -100
CC1(C)C2CC=C(/C=N/NC(=S)Nc3cccnc3)C1C2 (configuration not stated)	none
Cn1cc(S(=O)(=O)c2ccc(Cl)cc2)c(=O)c2cc(F)c(N3CCCC3)cc21	none (no result: uPA surface inh, D3 antag)
COc1ccc(-c2noc(CC(=O)Nc3ccc(F)cc3F)n2)cc1	none (no result: uPA surface inh, D3 antag)
CNc1cc([N+](=O)[O-])ccc1N/C=C/C(=O)c1ccc2c(c1)OCO2	D3 antag -50
O=C(NCCc1c[nH]c2ccccc12)C(=O)NCC(c1ccco1)N1CCN(c2ccccc2)CC1 (configuration not stated)	DRD3 agonist 41
CCN(CCCNC(=O)CN1N=C(c2ccccc2)CCC1=O)c1cccc(C)c1	DRD3 agonist 40.5 (no result: uPA surface inh, D3 antag)
Cc1ccc(N2CCN(C(=O)C3CCCN(c4ncnc5c4nc4n5CCCCC4)C3)CC2)c(C)c1 (configuration not stated)	none
CCc1ccccc1Nc1nn2c(=O)c3ccc(C(=O)NC(C)c4ccccc4)cc3nc2s1 (configuration not stated)	none (no result: uPA surface inh, D3 antag)
C=CCc1ccc(OCC(O)CN2CCN(c3ccccc3)CC2)c(OC)c1 (configuration not stated)	DRD3 agonist 38, D3 antag inconclusive
Cc1cc([N+](=O)[O-])nn1Cc1ccc(C(=O)N/N=C/c2ccc(O)cc2O)cc1	uPA surface inh 7.1µM
CCc1ccc(S(=O)(=O)c2nnn3c2nc(Nc2cccc(C)c2C)c2sccc23)cc1	none (no result: uPA surface inh, D3 antag)
CCOC(=O)C1CCCN(CCC(=O)Nc2ccc(Br)cc2)C1 (configuration not stated)	D3 antag -50.3
CC(C)c1ccc2occ(CC(=O)Nc3cccc(C(F)(F)F)c3)c2c1	none (no result: uPA surface inh, D3 antag)
C=CCN1CCN(C(=O)c2cc3c(s2)CCC(CC)C3)CC1 (configuration not stated)	D3 antag -91.0
Cc1ccn2c(Nc3ccccc3)c(-c3ccccn3)nc2c1	D3 antag -74
CCOc1cc(C(=O)N2CC(=O)Nc3ccc(F)cc3C2c2ccccc2)cc(OCC)c1OCC (configuration not stated)	none (no result: uPA surface inh, D3 antag)
O=C1/C(=C/c2ccc(N3CCOCC3)o2)SC(=Nc2ccccc2)N1CCc1c[nH]c2ccccc12	RGS4 inhibitor inconclusive, D3 antag -69.4
CC1CN(C(=O)/C=C/c2ccc([N+](=O)[O-])s2)CC(C)O1 (configuration not stated)	none
COc1ccc(CN2CCC(C(N)=O)CC2)cc1OCc1ccccc1	none
O=C(c1ccco1)N1CCN(C(=O)c2ccco2)CC1	none (no result: uPA surface inh, RGS4 inhibitor)
CCCCN(CC)CCNC(=O)C1c2cc(OC)c(OC)cc2C(=O)N2CCc3ccccc3C12 (configuration not stated)	D3 antag -76
O=c1[nH]c(CN2CCN(c3ccc(O)cc3)CC2)nc2scc(-c3ccc(Cl)cc3)c12	uPA surface inh 5µM, DRD3 agonist 98
Cc1ccc(-c2c3c(=O)n(C)c(=O)n(C)c3cn2N2CCOCC2)cc1	D3 antag -51
CC(Sc1nnc(Cc2cccs2)n1C1CCCCC1)C(N)=O (configuration not stated)	none
Cc1ccc2nc(-c3ccccn3)c(Nc3ccccc3C)n2c1	D3 antag -59
Cc1ccc(CNC(=O)c2sc3nc(C)cc(C)c3c2-n2cccc2)cc1	none (no result: uPA surface inh, D3 antag)
S=c1[nH]nc(-c2cccnc2)n1Cc1ccccc1	D3 antag -53
CCc1nn2c(=O)cc(COC(=O)c3cccc(NC(=O)c4cccs4)c3)nc2s1	none (no result: uPA surface inh, D3 antag)
COc1ccc(S(=O)(=O)N(CCCN2CCOCC2)Cc2cccc(OC)c2OC)cc1	D3 antag -76
C/C(=N\NC(=O)C1CCCN(S(=O)(=O)c2ccccc2)C1)c1ccncc1 (configuration not stated)	none
COc1ccc2c(c1)[nH]c1c(N3CCSCC3)ncnc12	DRD3 agonist 30
COc1ccc(-c2c(C)c3ccc(O)c(CN4CCCCC4)c3oc2=O)cc1OC	none (no result: uPA surface inh, D3 antag)
O=C(CN1C(=O)CSc2ccc(S(=O)(=O)N3CCOCC3)cc21)NCCCN1CCOCC1	none
CN1CCN(Cc2nc(Cc3ccccc3)no2)CC1c1ccccc1 (configuration not stated)	none
CCOC(=O)/C=C(\C)Sc1cc(=O)oc2ccccc12	none
O=C(COc1ccc(Br)cc1)N1CCCCCC1	D3 antag -58.7
COc1ccc(-c2ccc(OC)c([C@H]3[C@H]4C=CC[C@@H](C)[C@@H]4C(=O)N3Cc3ccccc3)c2)cc1C	none
